# This is a sample that favours compounds with a hit; in the whole collection about 3.3% have one here.
# Vaccinia mCherry – inhibitors of vaccinia virus infection (mCherry reporter signal). Potency, µM (doses to about 36.5 µM), inactives show at the top dose activity change, negative = inhibition, hits mostly inhibitors. 0.63% of 310,000 active. Vaccinia virus mCherry reporter infection, fluorescence; calls by dose curve; tested in A549 cells; further: nearly all actives have a fitted effect of over 35% in size
# VACV Venus inh – inhibitors of vaccinia virus (Venus reporter) | 0.46% of 330,000 active | Potency, µM (top dose mostly 36.5 µM), without a hit: at the top dose activity change, negative = inhibition, most hits filed as inhibitors | Vaccinia virus Venus reporter expression, fluorescence; calls by dose curve; tested in A549 cells; further: nearly all actives have a fitted effect of over 30% in size
# HCV inh – inhibitors of hepatitis C virus infection. 3.4% of 340,000 active. Huh7.5.1 HCVcc-Cre infection, luciferase reporter, 44 h. AID 651820. Potency, µM (highest dose often 41.8 µM), inactives show top-dose activity change, negative = inhibition, most hits filed as inhibitors; active means well fitted inhibition curve with a large enough effect; inconclusive means small, poorly fitted or top-dose-only effect, or another doubt; inactive means no such curve, though single readings can be large or run the other way
#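 After 44 h co-culture of compound, cells and HCVcc-Cre (~0.5 moi), substrate is added for 15 min at room temperature and luciferase measured over 15 sec. Cells were seeded at 1,000/well and pre-cultured 4 h.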
# * hit, by the source's call; i = inactive; ? = inconclusive; nt = not tested or not shown; [ ] = remark or other dose. On the % scale 0 is the no-effect control and ±100 the full control effect; potency means the concentration at half of the fitted maximal effect.
SMILES,Vaccinia mCherry,VACV Venus inh,HCV inh
COc1ccc(CC(=O)Nc2cccc(/C(C)=N/NC(=O)C3(C)CC3(Br)Br)c2)cc1 (stereo not drawn),nt,nt,10µM*
O=c1oc2ccc3ccccc3c2cc1-c1nnc(Nc2ccc(F)cc2)s1,-18.7%,-10.3%,nt
O=C(CSc1nc2ccccc2nc1Cc1ccc(Cl)cc1)N1CCN(c2ccccc2F)CC1,-16.7%,-9.7%,nt
CCOC(=O)Cc1csc(NC(=O)c2ccc([N+](=O)[O-])cc2[N+](=O)[O-])n1,-25.0%,?,-10.3%
COC(=O)c1ccc(CNC(=O)c2sccc2-c2ccccc2)cc1,-10.4%,-9.2%,?
COC(=O)c1cccc(NC(=O)CC2C(=O)NCCN2C(=O)Nc2cc(C)cc(C)c2)c1 (stereo not drawn),i,-12.6%,7.3%
Cc1ccc(-c2onc(C)c2C)cc1S(=O)(=O)N1CC(C)Oc2ccccc21 (stereo not drawn),-5.8%[7.34 µM],-7.1%[7.34 µM],12.6µM*
COc1cc(OC)c(NC(=O)C2CCCN(c3ncnc4c3nc3n4CCCCC3)C2)cc1Cl (stereo not drawn),-5.2%,-21.5%,nt
O=S(=O)(c1ccc(Cl)cc1)N1CCCC(c2nc(-c3ccc(F)cc3)no2)C1 (stereo not drawn),i,-20.1%,13.3%
O=C(NCCc1ccccc1)c1ccc(Nc2nc3ccccc3n3nnnc23)cc1,-20.7%,-25.1%,nt
Cc1cc(Cl)n2nc(C)c(-c3ccc(Cl)cc3)c2n1,?,14.1µM*,?
CCOc1ccc2nc(N3CCCC(C(=O)NCCc4ccc(OCC)c(OCC)c4)C3)sc2c1 (stereo not drawn),-17.6%,-16.1%,nt
O=[N+]([O-])c1cccc(CN2CCN(Cc3ccc(Br)cc3)CC2)c1,nt,nt,22.4µM*
O=C(CSc1nc2ccccc2n1Cc1ccc(F)cc1)N1CCN(c2ccc(F)cc2)CC1,-17.5%,-7.8%,nt
O=C(CSc1nc2ccsc2c(=O)n1-c1ccc(Cl)cc1)NCc1ccc(Cl)cc1,-1.3%,10.2%,nt
O=C1NC[C@@H](CCCCN2C[C@H](Cc3ccc(O)cc3)N(CCc3ccccc3)C(=O)C2=O)N(CCc2ccccc2)C1=O,-9.4%,5.4%,nt
CNc1ccc(N=Nc2cccc3ncccc23)cc1,-5.6%,-7.3%,?
Cc1cc(NC(=O)c2cc(-c3cccnc3)nc3c(C)c(C)ccc23)no1,nt,-7.1%,?
Cc1c(C(=O)NCc2ccco2)cnn1-c1ncc2c(n1)-c1ccccc1CC2,-14.8%,-28.2%,nt
Cc1cc(NC(=O)C2CCCCC2)n(-c2nc3ccccc3[nH]2)n1,nt,?,4.47µM*
CCCCCN1CSC(=S)N(Cc2ccccc2)C1,i,-12.1%,4.8%
CC(C)C[C@@H]1NC(=O)[C@H](CCCN)NC(=O)[C@H](C(C)C)NC(=O)[C@@H]2CCCN2C(=O)[C@@H](Cc2ccccc2)NC(=O)[C@H](CC(C)C)NC(=O)[C@H](CCCN)NC(=O)[C@H](C(C)C)NC(=O)[C@@H]2CCCN2C(=O)[C@@H](Cc2ccccc2)NC1=O,4.47µM*,?,nt
CCOc1ccc(Nc2nc(N)nc(CCl)n2)cc1,?,?,0.562µM*
CCOC(=O)N1CCN(S(=O)(=O)c2ccc(C(=O)Nc3nnc(CC)o3)cc2)CC1,-20.2%,-11.5%,21.4%
CCN1/C(=C/c2ccc3cc(C)ccc3[n+]2CC)Sc2ccc3sccc3c21,-13.9%,37.7%,3.55µM*
SMILES,Vaccinia mCherry,VACV Venus inh,HCV inh
C=CC[C@H](CC(=O)N(CCO)Cc1ccccc1)C(=O)N[C@H](COC(=O)[C@H](CC=C)CC(=O)OC(C)(C)C)Cc1c[nH]c2ccccc12,-21.2%,-27.8%,25.1µM*
Cc1ccc(S(=O)(=O)N(C)C)cc1NC(=O)C(C)NC(C)c1cccs1 (stereo not drawn),-27.6%,-13.5%,7.0%
O=C(c1cn(C2CCCN(Cc3cc(Cl)ccc3O)C2)nn1)N1CCCCC1 (stereo not drawn),-3.1%,-5.8%,nt
Cc1ccc(CN2CCSc3ccc(C(=O)Nc4ccc(C)cc4)cc32)cc1,i,-17.2%,nt
COc1ccccc1CNC(=O)CCc1c(C)nn(-c2ccc(N3CCCC3)nn2)c1C,-9.4%,-7.6%,nt
Cc1cc(C(=O)COC(=O)c2ccccc2O)c(C)n1CC1CCCO1 (stereo not drawn),nt,nt,11.2µM*
Cc1cccc(NC(=O)CSc2ccc(-c3ccccn3)nn2)c1,?,-19.2%,nt
O=C1OCC2=C1C(c1ccc3c(c1)OCO3)c1cc3c(cc1O2)OCO3 (stereo not drawn),-4.2%,-26.7%,?
Cc1cc(C)cc(NC(=O)CCc2nnc3n(C)c(=O)c4sccc4n23)c1,-6.0%,-3.4%,nt
COc1ccc(OC)c(CC(NC(C)=O)C(=O)NC2CCN(S(=O)(=O)c3ccc(NC(C)=O)cc3)CC2)c1 (stereo not drawn),-12.0%,1.2%,7.5%
Cc1ccc(-c2cn(-c3cccc(Cl)c3)c(S(=O)(=O)CC(=O)Nc3ccccc3F)n2)cc1,-26.0%,-17.6%,nt
Cc1cc(NC(=O)/C=C/c2ccc(F)cc2)n(-c2nc3ccccc3[nH]2)n1,i,-13.6%,?
CCOC(=O)N1CCN(S(=O)(=O)c2ccc(C(=O)NNc3nc4c(C)cc(C)cc4s3)cc2)CC1,10µM*,?,11.2µM*
CCc1c(C#N)c(SCCC(=O)Nc2cccc(OC)c2)nc2c1C(=O)CC(C)(C)C2,nt,-27.1%,10µM*
O=C(Nc1cccc(C(=O)OCc2cc(=O)n3nc(C4CC4)sc3n2)c1)c1ccc(F)cc1,-5.0%[7.34 µM],-14.1%[7.34 µM],nt
Cc1ccccc1OCc1n(CC(=O)OC2CC(C)CCC2C(C)C)c2ccccc2[n+]1C (stereo not drawn),?,11.2µM*,?
CN(C)C(=O)COc1ccccc1C(=O)OCC(=O)N(CCC#N)c1ccccc1,-7.2%,-14.8%,nt
Nc1ncnc2c(C3OC(CO)C(O)C3O)scc12 (stereo not drawn),?,0.355µM*,?
Oc1c(C(c2ccccc2Cl)N2CCCC2)ccc2cccnc12 (stereo not drawn),?,?,10µM*
CC(OC(=O)c1cccnc1Cl)C(=O)NCc1ccccc1 (stereo not drawn),nt,nt,6.4%
Cc1nc2sc(-c3ccccc3)cc2c(=O)[nH]1,-6.7%,-1.1%,10µM*
Clc1ccc(CN(Cc2ccccc2)C(c2cccs2)c2nnnn2C2CCCC2)cc1 (stereo not drawn),-11.1%,-14.4%,-19.4%
COc1cccc(-c2nc(-c3ccccn3)no2)c1OC,i,-8.1%,?
Clc1ccc(CNc2ncnc3[nH]ncc23)cc1Cl,11.2µM*,10µM*,-18.7%
Cc1cc(C)c(NC(=O)CNC(=O)c2cc(C3CC3)nc3c2cnn3C(C)C)c(C)c1,-7.4%,?,nt
SMILES,Vaccinia mCherry,VACV Venus inh,HCV inh
N#C/C(=C/c1ccc(Sc2nc3ccccc3[nH]2)o1)c1ccccc1F,nt,nt,11.2µM*
Cc1nc2c(C(=O)NC(C)c3ccccc3)cnn2c(C)c1Cc1ccccc1 (stereo not drawn),i,?,nt
CCOC(=O)C(C)NC(=O)c1c2c(nc3ccccc13)C(=O)N(C1CCCCC1)C2 (stereo not drawn),-12.1%,-9.3%,nt
CCCCCCn1c(=O)n2n(c1=O)[C@@H]1CN(S(=O)(=O)c3ccc(C)cc3)C[C@]1(O)[C@@H](OC(=O)NC1CC1)C2,?,-23.7%,nt
COc1c(C)cc(Br)cc1C(=O)Nc1cccc(NC(=O)c2ccco2)c1,2.7%,-22.7%,6.31µM*
COc1ccc(/C=C/C(=O)NCC(c2ccc(F)cc2)N2CCOCC2)cc1OC (stereo not drawn),-15.1%,0.0%,-3.8%
S=C(NCc1ccco1)Nc1cc(Cl)c(Cl)cc1Cl,-26.5%,-25.1%,25.1µM*
O=C(Nc1ccccc1Cl)Nc1ccnn1C1CCN(C(=O)C2CCOC2)CC1 (stereo not drawn),-15.2%,-0.6%,nt
COc1ccccc1CCNC(=O)CCc1c(C)c2cc3c(C)coc3c(C)c2oc1=O,-19.9%,-7.4%,nt
Cc1cc(C(=O)CSc2nnc(N)s2)c(C)n1Cc1cccs1,-14.5%,-24.9%,?
COc1cc(C2C(C#N)=C(N)OC3=C2C(=O)CC(C)(C)C3)cc2c1OCO2 (stereo not drawn),-14.1%,-19.0%,10µM*
FC(F)(F)c1cc(Cc2nc3ccccc3n2C(CCc2ccccc2)c2nc3ccccc3[nH]2)cc(C(F)(F)F)c1 (stereo not drawn),-26.5%,0.9%,nt
COc1cc(/C=c2\[nH]c(=O)/c(=C/c3cc(OC)c(OC)c(OC)c3)[nH]c2=O)cc(OC)c1OC,-14.3%,5.9%,nt
COc1ccccc1N1CCN(C2CCN(S(=O)(=O)c3ccc4ccccc4c3)CC2)CC1,nt,nt,14.1µM*
CCn1c(=N)n(CCOc2ccc(Br)cc2)c2ccccc21,i[7.34 µM],-15.3%[7.34 µM],nt
